# ChEMBL document CHEMBL3988442, “University of Dundee, Small-Polar-MMV Screening Library” (2021)
# In all, about 48,000 compounds went through this assay and about 13,000 (27%) showed an effect of 50% or more. This is one part of the list.
# Test system: Wolbachia pipientis
# Assay: Anti-Wolbachia Cell-Based Screen
# Format: functional
# Set-up: scale not given: in the data most compounds retested in dose-response had high values
# Settings: 5 µM
row,SMILES,Percent Effect
1,CCN1CCN(C)C2(CCN(Cc3cccc(C)n3)CC2)C1=O.O=C(O)C(F)(F)F.O=C(O)C(F)(F)F,-10.53%
2,COCCN1CCO[C@@H]2CN(Cc3ccccn3)C[C@@H]2C1.O=C(O)C(F)(F)F.O=C(O)C(F)(F)F.O=C(O)C(F)(F)F,-10.28%
3,Cc1noc(C)c1CN1C(=O)[C@H]2CC[C@@H]1CN(Cc1ncc[nH]1)C2,-9.267%
4,CN1CCCC1c1ccc(N2CCOCC2)cn1 (centres undefined),81.49%
5,O=C(Nc1cccnc1)[C@H]1CO[C@H]2CCNC[C@H]2C1.O=C(O)C(F)(F)F.O=C(O)C(F)(F)F,99.23%
6,O=C1CSC(c2ccsc2)c2sccc2N1 (centres undefined),0.8024%
7,CCS(=O)(=O)N1CCOC2(CCCN(Cc3ccccn3)C2)C1.O=C(O)C(F)(F)F (centres undefined),109.8%
8,Cc1nc(COC[C@H]2CC[C@H]3NCC[C@H]3O2)cs1.Cl.Cl,-19.37%
9,CCN1CCN(C)C(=O)C12CCN(C(=O)Cc1ccccn1)CC2.O=C(O)C(F)(F)F,105.5%
10,CCN1C[C@@H]2CN(c3cc(OC)ncn3)CCC[C@]2(C(=O)O)C1.O=C(O)C(F)(F)F,-1.589%
11,Cc1cccc(CN2C[C@@H]3CCCO[C@@H]3[C@H](NS(C)(=O)=O)C2)n1,6.966%
12,Cc1cc(C)n2nc(C(=O)N[C@H]3C[C@H]4CN(C)CCN4C3)cc2n1,-14.62%
13,Cl.NC(CC1CCCCC1)c1ccccc1 (centres undefined),-2.613%
14,CC(C)CN1CCCC2(CCN(c3ccccn3)C2)C1.O=C(O)C(F)(F)F (centres undefined),0.9995%
15,COc1ccc(CCN)cc1-c1ccc(S(C)(=O)=O)cc1,-7.949%
16,CN(C)CCN(Cc1ccco1)C(=O)Cc1cn2ccsc2n1,1.866%
17,Cc1nn(C)c2nc(N3CCCCC3c3cccnc3)sc12 (centres undefined),116.8%
18,CN(C)C[C@]12COC[C@H]1CN(Cc1ccccn1)C2.O=C(O)C(F)(F)F.O=C(O)C(F)(F)F.O=C(O)C(F)(F)F,-16.37%
19,CC(C)(C)CN1CCCC2(CCN(C(=O)c3ccc(O)nc3)C2)C1 (centres undefined),-6.955%
20,Cc1ccccc1CC(=O)N1C[C@@H](O)[C@H](N2CCOCC2)C1,153.4%
21,O=C(C[C@@H]1COC[C@H]2CN(Cc3cccnc3)C[C@@H]12)NCC1CC1.O=C(O)C(F)(F)F.O=C(O)C(F)(F)F,115.9%
22,CCOc1ccc(C2SCC(=O)Nc3c2c(=O)[nH]n3C(CC)CC)cc1 (centres undefined),117.7%
23,O=C(NC1CCC1)[C@@H]1C[C@@H]2CCN(Cc3ccncc3)C[C@H]2O1.O=C(O)C(F)(F)F.O=C(O)C(F)(F)F,-10.63%

row,SMILES,Percent Effect
1,Clc1cncc(N2CCN(Cc3ccon3)CC2)n1,98.12%
2,O=C1CSC(c2ccc(O)c(Cl)c2)c2c(n(C3CCOCC3)[nH]c2=O)N1 (centres undefined),12.23%
3,O=S1(=O)C[C@@H]2[C@H](C1)N(Cc1ncc[nH]1)CCN2Cc1cccnc1,-2.711%
4,CN(C)C(=O)CN1CC[C@H]2[C@H]1CCN2c1ncccn1.O=C(O)C(F)(F)F.O=C(O)C(F)(F)F,-4.997%
5,O=C(c1cc(F)cc(F)c1)N1C[C@H]2CNC[C@H]2C1,-1.943%
6,COCCN1CCO[C@H]2CN(Cc3cccc(C)n3)C[C@H]21.O=C(O)C(F)(F)F.O=C(O)C(F)(F)F,106.4%
7,CCOC[C@@H]1CC[C@H]2[C@H](CCN2Cc2c(C)noc2C)O1.O=C(O)C(F)(F)F,3.079%
8,CN(C)CCN(C(=O)Cc1ccc2c(c1)OCCO2)C1CCN(C)CC1.O=C(O)CC(O)(CC(=O)O)C(=O)O,109%
9,CC(C)NC(=O)NC[C@H]1C[C@@H]2CCN1C[C@@H]2CN(C)c1ccccc1,-10.33%
10,Cc1cc(O)nc(C2CCCNC2)n1.Cl (centres undefined),166.7%
11,Cc1nc(CC(=O)N(CCN2CCOCC2)Cc2ccco2)c(C)s1,5.284%
12,CO[C@H]1CCN(Cc2cccs2)[C@@H]2CN(Cc3ccncc3)C[C@H]12.O=C(O)C(F)(F)F.O=C(O)C(F)(F)F.O=C(O)C(F)(F)F,110%
13,O=C(O)C(F)(F)F.O=C(O)C(F)(F)F.c1ccc(CN2CCCC3(CCN(CC4CCCO4)CC3)C2)nc1 (centres undefined),98.44%
14,Cc1noc(C)c1CN(C)C(=O)CN1CC(c2ccccc2)CC1=O (centres undefined),-0.5183%
15,O=C(Nc1cc(C(F)(F)F)c[nH]c1=O)C1CCCN1 (centres undefined),84.36%
16,Cc1ccc(N2C[C@@H]3CN(Cc4ccsc4)CCO[C@@H]3C2)nn1.O=C(O)C(F)(F)F.O=C(O)C(F)(F)F,-3.128%
17,CC(C)CN1CCC2(CC1)CN(C(=O)C(C)C)C2.O=C(O)C(F)(F)F,-9.801%
18,CC(C)N1CCC2(CC1)C(=O)N(CCN(C)C)c1ccccc12.O=C(O)C(F)(F)F.O=C(O)C(F)(F)F,103.6%
19,O=C(c1onc2ccccc12)N1CCC2(CCCNC2)C1 (centres undefined),102.5%
20,CC(=O)N1CCCC2(CN(Cc3ccncc3)CCO2)C1 (centres undefined),-7.212%
21,Cc1noc(C)c1CN1C[C@H](OCC(=O)N(C)C)[C@H]2COC[C@H]21.O=C(O)C(F)(F)F,-5.936%
22,Cc1nc(CN2CCN3C[C@H](Oc4cncnc4)C[C@H]3C2)cs1.O=C(O)C(F)(F)F.O=C(O)C(F)(F)F,123.6%
23,Cc1cc(Cl)ccc1C(=O)C1CCCN(Cc2cnc(N(C)C)s2)C1 (centres undefined),5.845%

row,SMILES,Percent Effect
1,CN1CCN([C@@H]2CN(C(=O)c3ccnnc3)[C@@H]3CCCO[C@H]23)CC1,-8.561%
2,CCCn1cc(C(=O)NCCCC(N)=O)c2ccccc21,15.02%
3,CC(=O)N1CC2(CCNCC2)c2cc(C)ccc21,-30.16%
4,COCCN1CCN(c2cccc(C)n2)Cc2ccc(C)nc21.O=C(O)C(F)(F)F.O=C(O)C(F)(F)F,115.7%
5,O=C(O)C(F)(F)F.c1ccc(N2CCCC3(CCN(Cc4ccsc4)C3)C2)nc1 (centres undefined),92.47%
6,CN1CCC(N2CCOC3(CCCC3)C2)C1=O (centres undefined),17.36%
7,O=C(NC[C@H]1C[C@@H]2CCN1C[C@@H]2CN1CCCCC1)c1ccco1,3.904%
8,O=C(O)C(F)(F)F.c1cnc(N2CCCC3(CCN(CC4CCC4)C3)C2)nc1 (centres undefined),-2.816%
9,CCCN1C[C@H]2CC[C@@H]1CN(C(=O)Cc1c(C)nc(CC)[nH]c1=O)C2,6.983%
10,Cc1[nH]c2c(C)cccc2c1CC(=O)N(C)CCN(C)C.O=C(O)CC(O)(CC(=O)O)C(=O)O,103%
11,COCC(=O)NC[C@H]1C[C@@H]2CCN1C[C@@H]2CN(C)c1ccccc1,-6.027%
12,COCCNC(=O)[C@@]12CCO[C@@H]1CCN(Cc1c(C)noc1C)C2.O=C(O)C(F)(F)F,-6.3%
13,CC(C)c1nccc([C@H]2C[C@@H]3CCN(Cc4ccoc4)C[C@H]3O2)n1,-1.768%
14,Cc1nc(CC(=O)N2CCN(C(C)c3ccccc3F)CC2)cs1 (centres undefined),-7.662%
15,O=C(O)C(F)(F)F.O=C(O)C(F)(F)F.O=C(O)C(F)(F)F.c1cc(CN2CCCC23CCCN(Cc2ccoc2)C3)ccn1 (centres undefined),6.786%
16,CCCN1CC[C@@H]2OC[C@H](C(=O)Nc3cccnc3)C[C@@H]2C1.O=C(O)C(F)(F)F.O=C(O)C(F)(F)F,103.7%
17,CC(C)CN1CCCC2(CCN(c3ccc(C#N)cn3)C2)C1.O=C(O)C(F)(F)F (centres undefined),-6.214%
18,Cc1cnc(N2CCN3C[C@H](OCc4ccccn4)C[C@H]3C2)nc1.O=C(O)C(F)(F)F.O=C(O)C(F)(F)F,0.855%
19,CC(C)CCC(=O)N1C[C@H]2CCN[C@H]2C1,107.3%
20,COCCN1C[C@@H](C)[C@@]2(COCCN(C(=O)c3ccccn3)C2)C1.O=C(O)C(F)(F)F.O=C(O)C(F)(F)F,-2.288%
21,CN(C)C(=O)CN1CCC2(CCCN(Cc3cccnc3)C2)C1=O.O=C(O)C(F)(F)F.O=C(O)C(F)(F)F (centres undefined),-8.484%
22,CC[C@]12CN3C[C@](CC)(CN(C1)C3c1[nH]c(=O)[nH]c(=O)c1C)C2=O (some centres undefined),112.4%
23,Cn1cc(C2=CCN(CCCOc3ccc(C(N)=O)cc3)CC2)cn1,-2.558%

row,SMILES,Percent Effect
1,CCn1cc(CN2CCCN(C(=O)Cc3ccc(C)nc3)CC2)cn1,6.063%
2,O=C(O)C(F)(F)F.O=C(O)C(F)(F)F.O=C(O)C(F)(F)F.c1ccc(CO[C@@H]2CO[C@@]3(CCN(Cc4ccccn4)C3)C2)nc1,19.79%
3,Cc1cccc(CO[C@@H]2CC[C@H]3[C@H]2OCCN3Cc2ccoc2)n1,89.7%
4,CO[C@@H]1CCN(S(=O)(=O)N(C)C)[C@@H]2CN(Cc3cccnc3)C[C@@H]21.O=C(O)C(F)(F)F.O=C(O)C(F)(F)F,-16.98%
5,O=C(O)C(F)(F)F.O=C(O)C(F)(F)F.O=C1[C@H]2CN(Cc3ccoc3)C[C@H]2CN1Cc1ccncc1,1.4%
6,COc1ccccc1CC(=O)N1CCN(Cc2ccco2)C[C@@H]1C,136.4%
7,Cc1cc(CN2C[C@@H]3COC[C@]3(COCC(=O)N(C)C)C2)no1,104.2%
8,CCN1CCC12CCN(C(=O)c1cc(C)on1)C2.O=C(O)C(F)(F)F (centres undefined),-17.49%
9,O=C(Nc1ccccc1)[C@H]1CN2CCC1C[C@@H]2Cn1cc(CO)nn1 (some centres undefined),-4.286%
10,CN(C)CCN1CCCC12CCCN(C(=O)c1cccnc1)C2.O=C(O)C(F)(F)F.O=C(O)C(F)(F)F (centres undefined),118%
11,CC(Cn1cccn1)NCc1csc(-c2cccs2)n1 (centres undefined),1.256%
12,CS(=O)(=O)N1CCOCC2(CN(Cc3ccccn3)CCO2)C1.O=C(O)C(F)(F)F.O=C(O)C(F)(F)F (centres undefined),-5.644%
13,CCCn1ncc(CN2CCCC(C(=O)c3ccc(SC)cc3)C2)c1C (centres undefined),-6.021%
14,O=C(C1CC(=O)N(c2ccccc2)C1)N1CCC2(CC1)OCCO2 (centres undefined),-2.385%
15,O=C1CSC(c2ccc(O)cc2)c2sccc2N1 (centres undefined),-5.574%
16,O=C1CSC(c2cccs2)c2cnn(C3CCCC3)c2N1 (centres undefined),10.18%
17,COCC(=O)NC[C@H]1C[C@@H]2CCN1C[C@@H]2CN1CCc2ccccc21,-6.803%
18,COCC1CC2(CCN(c3cccc(C)n3)CC2)CN1C(C)C.O=C(O)C(F)(F)F.O=C(O)C(F)(F)F (centres undefined),94.82%
19,Cn1cc(C(=O)N2CC[C@@H]3[C@@H]2CCN3Cc2ccncc2)cn1.O=C(O)C(F)(F)F.O=C(O)C(F)(F)F,8.346%
20,Cc1oc(-c2ccco2)nc1CC(=O)N1CCN(CC(C)(C)O)CC1,-7.111%
